Assay [1] in a line: NCI Yeast Anticancer Drug Screen. Data for the rad50 strain (AID 155).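 Note: 0% = growth of vehicle-only cultures of the same strain.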 To be noted: S. cerevisiae rad50 strain growth inhibition; at 50.0 µM; stronger effect = higher value. In outline: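 Inhibition values express reduced yeast growth in compound-treated cultures relative to vehicle-treated controls.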
Assay [2] is described as follows: NCI Yeast Anticancer Drug Screen. Data for the mec2-1 strain (AID 157). To be noted: S. cerevisiae mec2-1 strain, at 50.0 µM, stronger effect = higher value. In a few lines:
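Mutant yeast (mec2-1) grown with compound; growth inhibition relative to vehicle control reported.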

Assay [3] can be described thus: NCI Yeast Anticancer Drug Screen. Data for the cln2 rad14 strain (AID 165).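 Note: 0% = growth equal to vehicle treated cultures.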 To be noted: S. cerevisiae cln2 rad14 strain, at 50.0 µM, stronger effect = higher value. In outline: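 Readout is yeast growth inhibition versus vehicle-treated controls, using a strain with cln2 and rad14 alterations exposed to compound.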
Assay [4] is described as follows: NCI Yeast Anticancer Drug Screen. Data for the bub3 strain (AID 167). To be noted: S. cerevisiae bub3 mutant strain, at 50.0 µM, stronger effect = higher value. In outline:
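Steps: expose the mutant yeast strain to compound; grow alongside vehicle-treated cultures; measure growth; express inhibition against the vehicle cultures.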

Assay [5] in a line: NCI Yeast Anticancer Drug Screen. Data for the mlh1 rad18 strain (AID 175). To be noted: S. cerevisiae mlh1 rad18 strain growth inhibition; at 50.0 µM; stronger effect = higher value. In outline:
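Genetically defined yeast (DNA repair-deficient) exposed to compounds; growth inhibition determined relative to vehicle.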

A short description of assay [6]: NCI Yeast Anticancer Drug Screen. Data for the sgs1 mgt1 strain (AID 161).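 Note: 0% = growth of cultures given vehicle only.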 To be noted: S. cerevisiae sgs1 mgt1 strain, at 50.0 µM, stronger effect = higher value. In a few lines: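 Yeast cells carrying a defined DNA-repair defect were exposed to test compounds. Growth inhibition was measured relative to vehicle-treated controls.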

This passage reports growth inhibition results from PubChem BioAssay (NCI).

This is part of a sample that, as a whole, favours compounds with a hit. Of some 79,000 tested, about 15% had one in any assay. A number with no mark means an inactive call. Calls of active or inactive are those of the source. Cut-off read from the data, not from the text of the source: active = growth inhibition above about 70%; inactive = the rest.

In the case of `CCN(CC)CCn1c(C(C)(C)C)nc2ccccc21`, the growth inhibition in assay [1] is -9.15%; in assay [2], -20.8%; in assay [3], -6.25%; in assay [4], -15.8%; in assay [5] it was -10.9%.

For the molecule `CC1(C)OC(=O)CC2(C)OC12` (stereo not given), the growth inhibition was -8% in assay [1]; -52.3% in assay [2]; -16.4% in assay [3]; -5.9% in assay [4]; -19.2% in assay [5].

On to `Cc1c(C(=O)CC(=O)C(=O)Nc2cc(Cl)ccc2Cl)[n+](=O)c2ccccc2n1[O-]`, for which the growth inhibition in assay [1] is -7.35%; in assay [2] it was 1.9%; in assay [3], 16.2%; in assay [4], 1.1%; in assay [5] it was 1.65%.

`CCCCCCCCCCCOCCC1C(C(C)OCCN2CCCC2)OC2OC(C)(C)OC21` (stereo not given): the growth inhibition was 91.5% (active) in assay [1]; 92.8% (active) in assay [2]; 90.4% (active) in assay [3]; 88.2% (active) in assay [4]; 89% (active) in assay [5].

Consider `O=C(CC(O)(C(F)(F)F)C(F)(F)F)c1ccc(Br)cc1`, for which the growth inhibition was 4.35% in assay [1]; 19.6% in assay [2]; -8.25% in assay [3]; 14.1% in assay [4]; 49.4% in assay [5].

For the molecule `C/C(=N\Nc1cc(C)nc2cc3c(cc12)OCO3)c1cn(C)n(-c2ccccc2)c1=O`, the growth inhibition in assay [1] was 19.9%; in assay [2], 54.5%; in assay [3] it was 34.9%; in assay [4], 12.4%; in assay [5] it was 39.1%.

Consider `O=C(CC1Sc2ccccc2NC1=O)NNc1c(Cl)cc(Cl)cc1Cl` (stereo not given), for which the growth inhibition in assay [1] is 6.45%; in assay [2] it was 0.9%; in assay [3], 17.3%; in assay [4], 0.55%; in assay [5] it was 33%.

For `CCCCCCCCCCCCCCCC[N+](C)(C)CC#CCCl`, the growth inhibition in assay [1] was -3.15%; in assay [2] it was 99.5% (active); in assay [3] it was 98.7% (active); in assay [4] it was 99.3% (active); in assay [5], 48.8%.

`CCCNC(=O)Oc1ccccc1C(N)=O`: the growth inhibition in assay [1] was -3.35%; in assay [2], -20.1%; in assay [3], -44%; in assay [4] it was 8%; in assay [5], -5.75%.

Take `CCOC(=O)CCCCCCCCCCCCC1C=CCC1` (stereo not given): the growth inhibition in assay [1] was -19.1%; in assay [2], -41.4%; in assay [3] it was -28.6%; in assay [4], -49.1%; in assay [5] it was -21.3%.

For `COc1ccc2ccccc2c1C(Cc1ccccc1)NCCO` (stereo not given), the growth inhibition was -17.2% in assay [1]; -2.3% in assay [6]; -4.95% in assay [3]; -0.55% in assay [4]; -2.75% in assay [5].

As to `O=C(/C=C\c1ccc([N+](=O)[O-])cc1)c1ccccc1`, the growth inhibition in assay [1] was -1.6%; in assay [6], -2.4%; in assay [3], -28.3%; in assay [4], -3.6%; in assay [5], -16.2%.

For the molecule `CNC(=S)SC(=S)NC`, the growth inhibition was 14.6% in assay [1]; -4.55% in assay [6]; -20.4% in assay [3]; -1.75% in assay [4]; 4.75% in assay [5].

With `COc1ccc(NC(=O)C(=O)Cc2ccc([N+](=O)[O-])c([N+](=O)[O-])c2CC(=O)C(=O)Nc2ccc(OC)cc2OC)c(OC)c1`, the growth inhibition is 0.35% in assay [1]; -44% in assay [6]; 17.8% in assay [3]; 6.15% in assay [4]; 8.05% in assay [5].

`COc1cc(C(c2cc3c(cc2O)OCO3)N2CCCC2)cc(OC)c1OC` (stereo not given): the growth inhibition was -13.2% in assay [1]; -13.9% in assay [6]; 13% in assay [3]; -5.3% in assay [4]; -7.85% in assay [5].

As for `O=[N+]([O-])c1ccc(N=Cc2ccccc2O)c(O)c1`, the growth inhibition is 21.9% in assay [1]; 2.75% in assay [6]; -8.55% in assay [3]; 20.8% in assay [4]; -2.05% in assay [5].

For `O=C1/C(=C/c2ccc(Br)cc2)CCC/C1=C\c1ccc(Br)cc1`, the growth inhibition was 24.2% in assay [1]; 0.25% in assay [6]; -15.8% in assay [3]; -11.9% in assay [4]; 13.9% in assay [5].

With `COc1ccc(C(C)=O)cc1CCCOC(C)=O`, the growth inhibition in assay [1] is -0.7%; in assay [6], -7.5%; in assay [3], 10.7%; in assay [4], 9%; in assay [5], -2.6%.

As for `NC(=S)N/N=C1/CCCC/C1=N/O`, the growth inhibition is 46.1% in assay [1]; 36.2% in assay [6]; -0.15% in assay [3]; 25.2% in assay [4]; -6.35% in assay [5].

For the molecule `Cc1cc(C)c(N(C)C(=O)CCC(=O)O)c(Br)c1`, the growth inhibition in assay [1] is 3.1%; in assay [6], -13.2%; in assay [3], 0.05%; in assay [4] it was 9%; in assay [5], -6.45%.

In the case of `CC(C)CCCC(C)C1CCC2C3CCC4=CCCCC4(C)C3CCC12C` (stereo not given), the growth inhibition in assay [1] is 4.6%; in assay [6], 27.8%; in assay [3] it was 33.1%; in assay [4], 2.45%; in assay [5], 50.7%.

In the case of `Brc1cccc(-c2nnc(-c3ccc4ccccc4c3)o2)c1`, the growth inhibition in assay [1] is -5.85%; in assay [6], 6%; in assay [3] it was 11.4%; in assay [4] it was -9%; in assay [5] it was -2.25%.

Regarding `O=C1c2ccccc2OCC1/C=N/O` (stereo not given), the growth inhibition is 1.9% in assay [1]; -26.4% in assay [6]; 32.2% in assay [3]; -34.1% in assay [4]; -10.8% in assay [5].

On to `CC(CC(C)(C)C)C(=O)NC(N)=O` (stereo not given), for which the growth inhibition in assay [1] was 29.3%; in assay [6] it was -7.95%; in assay [3], -0.6%; in assay [4], 8.65%; in assay [5], 7.6%.
